A selection: hits, their analogues and other compounds. The true share with any hit is near 12%.
Pf growth 48h = P. falciparum growth inhibition at 48 hours (one generation); P. falciparum luciferase growth in erythrocytes, 48 h; Potency, µM (top dose mostly 28.7 µM), usual class: inhibitors; hit rate 5.9% among 310,000
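Compounds are pin-transferred into medium, infected erythrocytes (2% hematocrit, 0.1% parasitemia final) are added, and plates sit one parasite generation at 37 C in 5% CO2. Detection reagent is then added and luminescence measured.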
HCV inh = HCV inhibition. hit rate 3.4% among 340,000. Huh7.5.1 HCVcc-Cre infection, luciferase reporter, 44 h. Potency, µM (doses to about 41.8 µM), hits mostly inhibitors
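Antiviral activity was scored by luciferase reporter output from cells infected with HCVcc-Cre (~0.5 moi) in presence of compound, 44 h infection period, cells seeded 1,000/well 4 h prior.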
AMA1-RON2 inh = disrupts binding of P. falciparum AMA1 to RON2; AlphaScreen AMA1-biotinylated RON2 peptide binding; Potency, µM (doses to about 58.2 µM), most hits filed as inhibitors; hit rate 0.2% among 360,000; further: nearly all actives have a fitted effect of over 45% in size
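AMA1 (3D7) with his tag at 25 nM final met compounds first, then biotinylated RON2 peptide at 25 nM; detection used donor plus acceptor beads, 10 µg/mL apiece, read by AlphaScreen after 30 min at room temperature.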
NS1 function inh = inhibitors of influenza NS1 protein function; Potency, µM (highest dose often 46.1 µM); hit rate 0.4% among 270,000; calls by dose curve; further: actives are rising curves; nearly all actives have a fitted effect of over 50% in size
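Growth recovery, yeast-based: influenza A NS1 expressed in S. cerevisiae causes slow growth, and suppressors are detected by OD600. The parent strain without NS1 is used as positive control.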
Pf growth 96h = P. falciparum growth inhibition at 96 hour, primary screen for plastid delayed-death inhibitors | hit rate 6.9% among 320,000 | Potency, µM (top dose mostly 28.7 µM), actives largely listed as inhibitors | AID 504834 | P. falciparum luciferase reporter growth, 96 h
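Cell-based qHTS: luciferase-tagged P. falciparum in erythrocytes (2% hematocrit, 0.05% parasitemia final) incubated with compounds for 96 hours, 37 C, 5% CO2; luciferase detection reagent then added and luminescence measured.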
SARS PLP yeast = SARS-CoV PLP inhibition in yeast. Potency, µM (doses to about 32.9 µM), usual class: activators. AID 485353. hit rate 0.19% among 330,000. S. cerevisiae expressing SARS-CoV PLpro, growth rescue; calls by dose curve; further: nearly all actives have a fitted effect of over 55% in size
Numbers stand for hits; - = inactive; ? = inconclusive; . = not tested or not shown; [ ] = another dose, or the depositor's remark. Unless noted, the call rests on the fitted dose curve; in most records, active means well fitted curve in the direction sought with a large enough effect; inconclusive means small, poorly fitted or top-dose-only effect, or another doubt; inactive means no such curve, though single readings can be large; an effect the other way counts as inactive or inconclusive.

SMILES | Pf growth 48h | HCV inh | AMA1-RON2 inh | NS1 function inh | Pf growth 96h | SARS PLP yeast
CC(=O)Nc1ccc(C(=O)Nc2cccc(S(=O)(=O)N(C)c3ccccc3)c2)cc1 | 9.28µM | ? | - | . | ? | -
CCOCCCN(Cc1ccco1)S(=O)(=O)c1csc(C(N)=O)c1 | - | - | - | - | 13.1µM | -
CC(=O)Oc1ccccc1C(=O)N1CCN(S(=O)(=O)c2ccc3ccccc3c2)CC1 | . | - | - | - | ? | -
COc1cccc(C2=NOC(C(=O)Nc3cc(C)on3)C2)c1 (centres undefined) | - | - | - | - | - | -
CC1=C(C(=O)OC2CCC(C)CC2)C(c2ccc(O)c([N+](=O)[O-])c2)NC(=O)N1 (centres undefined) | - | - | - | ? | ? | -
OC(CN1CCOCC1)c1ccc(F)cc1 (centres undefined) | - | - | - | . | - | -
O=C(NC(=S)Nc1ccc(S(=O)(=O)Nc2nccs2)cc1)c1ccccc1 | - | - | - | - | 13µM | -
COc1cc(CC(NC(C)=O)C(=O)NC2CCN(C(=O)Nc3ccccc3C)CC2)cc(OC)c1 (centres undefined) | - | - | - | - | 1.7µM | -
CC(C(=O)c1ccc(-c2ccccc2)cc1)[n+]1ccccc1 (centres undefined) | 8.28µM | ? | - | - | 2.33µM | -
CNC(=S)NCc1ccc2[nH]c(C)cc2c1 | - | - | - | . | - | -
COc1ccc(CNC(=O)CN2C(=O)NC(Cc3ccccc3)(c3ccccc3)C2=O)cc1OC (centres undefined) | ? | - | - | . | 15µM | -
CCN(CC)S(=O)(=O)c1ccc(Cl)c(NC(=O)COc2ccc3c(C)cc(=O)oc3c2)c1 | - | - | - | - | - | -
CCOc1ccccc1NC(=O)C(c1ccccc1)N1CCN(C(=O)c2ccco2)CC1 (centres undefined) | 9.3µM | ? | - | . | ? | -
CCN(CC)c1ccc(/C=N/n2nnnc2N)c(O)c1 | - | - | - | - | - | -
COc1ccc(C(c2c(C)[nH]n(-c3ccccc3)c2=O)c2c(C)[nH]n(-c3ccccc3)c2=O)cc1OC | - | - | - | - | ? | 12.6µM
Cc1csc(NC(=O)c2ccc(Cn3nc(C)c(Br)c3C)o2)n1 | ? | 10µM | - | - | ? | -
COc1ccc(C2=CCN3CCCCC3C2)c(-c2ccc(OC)c(OC)c2)c1 (centres undefined) | . | ? | - | . | . | -
Cc1onc(-c2ccccc2Cl)c1NC(=O)NCc1cccs1 | ? | - | - | - | ? | -
COc1ccc2c(c1OC)C(=O)OC2C1c2c(cc3c(c2OC)OCO3)CCN1C (centres undefined) | ? | -[8.37 µM] | - | - | 13µM | -
COc1ccc(CN2CCNC(=O)C2CC(=O)N(C)CCCN2CCOCC2)cc1C (centres undefined) | - | - | - | - | - | ?
CN1CC(c2ccccc2Cl)C2(COc3ccccc3C2=O)C12C(=O)Nc1ccccc12 (centres undefined) | ? | ? | - | - | ? | -
CCCCCc1c(O)nc(SCCN2CCOCC2)[nH]c1=O | - | - | - | - | - | -
COc1ccc(C(CNC(=O)c2ccc(OC)c(S(=O)(=O)N3CCCC3)c2)N2CCCC2)cc1 (centres undefined) | ? | - | - | . | 10µM | -
C[C@@H]1NS(=O)(=O)[C@H]2C[C@@H]3C=C[C@]2(O3)[C@H]1OC(=O)c1ccccc1Br | ? | - | - | . | - | -
Cc1oc(S(=O)(=O)N2CCCCC2)cc1NC(=O)Nc1ccc(Cl)cc1 | ? | - | - | - | ? | -
SMILES | Pf growth 48h | HCV inh | AMA1-RON2 inh | NS1 function inh | Pf growth 96h | SARS PLP yeast
Cc1ccc(CNC(=O)c2ccc(N3CCC4(CC3)CC(c3cccc(Br)c3)=NO4)c(NC(=O)c3c(Cl)cccc3Cl)c2)cc1 | 5.9µM | - | - | . | 9.3µM | -
COc1ccc2nc(C)cc(N3CCOCC3)c2c1 | - | - | - | - | - | -
O=C(Nc1cc(C(=O)N2CCCC2)ccc1N1CCCC1)c1ccccc1 | - | - | - | - | . | -
Cc1cc(NC(=O)CN2C(=O)/C(=C/c3ccc(C(C)C)cc3)SC2=S)no1 | . | . | - | . | . | .
CCn1c(SCC(=O)N2CCCCCC2)nc2c(c1=O)SCC2 | - | . | - | - | 5.9µM | -
CC1(C)Cc2c(cnn2-c2cccc(F)c2)C(NC(=O)CSc2ccncc2)C1 (centres undefined) | ? | - | - | - | - | -
CCN1CCN(c2nnc(-c3ccc(F)cc3)c3ccccc23)CC1 | - | 2.82µM | - | - | - | -
OC[C@@H]1CN(Cc2ccco2)C[C@H](n2cnc3c(NCc4ccncc4)ncnc32)O1 | . | . | - | . | . | .
CC12CCC(=O)N1C(C(=O)NCc1ccc(Cl)cc1Cl)CS2 (centres undefined) | - | - | - | . | - | -
CCOC(=O)C1(CCc2ccccc2)CCN(Cc2cccc3c2OCO3)CC1 | ? | 10µM | - | - | - | -
CCOC(=O)C1(Cc2cccc(F)c2)CCN(C(=O)c2ccoc2C)CC1 | 10µM | - | - | - | - | -
COc1ccc(NC(=O)COc2cccc3c2OC(C)(C)C3)cc1OC | - | 6.3µM | - | . | ? | -
O=c1c2c([nH]c3ccccc13)CCCC2 | 1.9µM | - | - | - | 1.9µM | -
C[C@H](NC(=O)c1nc[nH]c1C(=O)NCCCCCNC(=O)OC(C)(C)C)c1ccccc1 | 10µM | ? | - | . | 5.2µM | -
O=C(CC1Sc2ccccc2NC1=O)NCc1ccc(Cl)cc1 (centres undefined) | - | - | - | . | - | -
CCCCn1c(N)c(N(CC(C)C)C(=O)CSCc2ccc(Cl)c(Cl)c2)c(=O)[nH]c1=O | 12µM | ? | - | . | ? | -
CN(Cc1cnn(-c2ccccc2)c1)C(=O)C1CCC(=O)N(C2CC2)C1 (centres undefined) | - | - | - | - | - | -
O=C(COC(=O)c1nc(Cl)ccc1Cl)Nc1cccc(S(=O)(=O)N2CCOCC2)c1 | . | - | - | . | . | .
Cc1nc(N2CCOCC2)[nH]c(=O)c1C | - | - | - | . | - | -
O=C(O)CCc1ccc(-c2ccccc2)[nH]1 | . | . | . | - | . | .
CCN1CCN(c2nc3c(C)cccn3c(=O)c2/C=C(\C#N)C(=O)NC)CC1 | - | - | - | - | - | -
O=S(=O)(c1cc(Cl)ccc1Cl)N1CCN(Cc2ccc3c(c2)OCO3)CC1 | . | - | - | - | 10.4µM | -
CN(c1ccccc1)S(=O)(=O)c1cccc(NC(=O)c2ccncc2)c1 | - | 10µM | - | - | ? | -

Assay outcomes from PubChem.
